Compound activity: PubChem, Sanford-Burnham Center for Chemical Genomics
NALP1 inh = NALP1 inhibition | S. cerevisiae NALP1/ASC/caspase-1 growth, X-gal OD620, 72 h | inhibition, % at 10 µM | actives 0.61% (n = 280,000) | AID 2071; in the data active means inhibition mostly above about 24%, no sharp cut-off; inactive means mostly below about 32%
tim23-1 inh = tim23-1 yeast growth inhibition. actives 1.3% (n = 330,000). S. cerevisiae tim23-1 growth, BacTiter-Glo luminescence, 24 h. inhibition, % at 20 µM;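 active means growth inhibition of the mutant yeast at or above 50%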;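 further: temperature-sensitive mutant grown at 25 °C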
NALP3 yeast inh = blocks the NALP3 inflammasome reconstituted in yeast | inhibition, % at 10 µM | AID 2825 | actives 0.39% (n = 330,000) | Yeast reconstituted NLRP3/ASC/caspase-1, beta-gal luminescence, 24 h;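 active means inhibition of 50% or more; inactive means inhibition below 50%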
TIM10 inh = growth inhibitors of TIM10 yeast strain; S. cerevisiae TIM10 strain growth, BacTiter-Glo luminescence, 24 h; inhibition, % at 10 µM; actives 1.4% (n = 330,000); AID 463195;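 active means inhibition of 40% or more at the single tested concentration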;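 further: wild-type TIM10 isogenic control strain grown at permissive 25 °C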
tim10-1 inh = tim10-1 yeast growth inhibition; S. cerevisiae tim10-1 ts strain growth, BacTiter-Glo, 24 h; inhibition, % at 20 µM; actives 2.2% (n = 330,000); AID 463190;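 active means inhibition of at least 40%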;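 further: mutant grown at 25 °C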
tim10-1 confirm = tim10-1 yeast growth inhibition, confirmed; inhibition, % at 20 µM; actives 56% (n = 7,400); S. cerevisiae tim10-1 ts strain growth, BacTiter-Glo, 24 h; shares compounds with tim10-1 inh;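 active means inhibition of yeast growth at or above a set limit in either of two repeat tests at 20 µM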;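 further: tim10-1 mutant grown at permissive 25 °C to find synthetic lethal compounds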
TIM10 conf = TIM10 yeast growth inhibition, confirmed; shares compounds with TIM10 inh; S. cerevisiae tim10 strain growth, BacTiter-Glo luminescence, 24 h; inhibition, % at 10 µM; actives 63% (n = 4,600); AID 463215;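 active means inhibition of yeast growth at or above a set limit in either of two replicates at 10 µM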; further: this counterscreen used the strain with wild-type TIM10
Each line names hits and unclear results; the compound was inactive in the other large screens (follow-up assays come after a bar, where shown). Shown are actives, neighbours in structure and some others; about 4% of the full set was active somewhere.

CCN1CCN(S(=O)(=O)c2ccc(Cl)c(C(=O)N(C)Cc3ccccc3)c2)CC1	tim10-1 inh 98 (no result: NALP1 inh) | tim10-1 confirm inactive
O=S(=O)(NC1CC2CCC1C2)c1ccc(Br)cc1 (stereo not given)	none
O=S(=O)(c1cccs1)N1CCN(c2ccccc2Cl)CC1	none
Cc1cc(Cl)ccc1OCC(=O)Nc1nc(-c2cccs2)cs1	TIM10 inh 43, tim10-1 inh 49 | tim10-1 confirm 41 | TIM10 conf inactive
O=C(COc1c(F)c(F)c(C(F)(F)F)c(F)c1F)Nc1ccc(N2CCOCC2)c(Cl)c1	TIM10 inh 43, tim10-1 inh 58 | tim10-1 confirm 45 | TIM10 conf 34
O=c1c(-c2nnc(SCc3ccc(Cl)cc3)o2)cccn1Cc1ccccc1	NALP1 inh 25, tim10-1 inh 46 | tim10-1 confirm inactive
CCc1cc2ccc(C)cc2nc1SCC(=O)NNC(=O)c1ccco1	TIM10 inh 42, tim10-1 inh 40 | tim10-1 confirm inactive | TIM10 conf inactive
COc1ccccc1N1CCN(C(=O)c2cc(-c3ccc(Cl)cc3)on2)CC1	TIM10 inh 48.3, tim10-1 inh 46.8 | tim10-1 confirm 31.7 | TIM10 conf 30.4
Cc1nn(-c2ccccc2)c(Cl)c1/C=C/C(=O)c1ccccc1	TIM10 inh 46.5, tim10-1 inh 40.6 | tim10-1 confirm 47.8 | TIM10 conf 39.9
COc1ccccc1-c1nnc(SCC(=O)Nc2cccnc2Cl)n1C	none (no result: NALP1 inh)
O=C(O)CC(NC(=O)Cc1ccc(Cl)cc1)c1ccco1 (stereo not given)	none
Nc1cccc(/C=C/c2ccncc2)c1	none
CSCc1c(C(=O)NC2CCCc3ccccc32)oc2ccccc12 (stereo not given)	TIM10 inh 40.9, tim10-1 inh 50.1 (no result: NALP1 inh) | tim10-1 confirm 33.1 | TIM10 conf inactive
CN(CCCNC(=O)c1cc2c(Cl)nc3ccccc3c2s1)Cc1ccccc1	TIM10 inh 43, tim10-1 inh 53 | tim10-1 confirm 41 | TIM10 conf 44
C/C(N)=C(/C#N)C(=O)COC(=O)c1ccc(OCC2CCCO2)cc1 (stereo not given)	none
Cc1nc([N+](=O)[O-])c(Br)n1CC(=O)c1ccc(Br)cc1	tim10-1 inh 48 | tim10-1 confirm 35 | TIM10 conf 40
COc1cc(CC(NC(C)=O)C(=O)NC2CCN(S(=O)(=O)c3ccc(NC(C)=O)cc3)CC2)cc(OC)c1 (stereo not given)	none
O=[N+]([O-])c1ccc(NNS(=O)(=O)c2cc(Cl)ccc2Cl)nc1	none
FC(F)(F)c1cccc(NC(=S)NNC(=S)Nc2cccc(C(F)(F)F)c2)c1	TIM10 inh 54.3, tim10-1 inh 46.9 | tim10-1 confirm inactive | TIM10 conf 53.7
COc1cccc(N2CCN(CC(=O)Nc3nc4c(s3)CC(C)CC4)CC2)c1 (stereo not given)	TIM10 inh 40.4, tim10-1 inh 40.2 | tim10-1 confirm inactive | TIM10 conf inactive
CC1(C)CC(=O)C(N=Nc2cc(Cl)c(Cl)c(Cl)c2)=C(O)C1	none
CCS(=O)(=O)c1ccc2oc(Nc3cc(C)cc(C)c3)nc2c1	TIM10 inh 43.5, tim10-1 inh 47.1 | tim10-1 confirm 36.6 | TIM10 conf 37.1
O=C(Oc1ccc2ccc(=O)oc2c1)c1ccco1	tim10-1 inh 45.8 | tim10-1 confirm inactive
O=C(CN1C(=O)C2CC=CCC2C1=O)Nc1ccc(OC(F)(F)F)cc1 (stereo not given)	none (no result: NALP1 inh)
CCOC(=O)c1c(S(=O)(=O)NCC(=O)N2CCN(c3ccc(OC)cc3)CC2)c(C)n(C)c1C	none
Oc1cc(NCc2cccnc2)ccc1-c1nc2ccccc2o1	TIM10 inh 55, tim10-1 inh 47 (no result: NALP1 inh) | tim10-1 confirm inactive | TIM10 conf 39
CCOc1ccc2cc(/C=C/C(=O)c3ccco3)c(Cl)nc2c1	TIM10 inh 41.6, tim10-1 inh 48.8 | tim10-1 confirm 36.0 | TIM10 conf inactive
CC1CN(S(=O)(=O)c2ccc(C(=O)N(CCCN(C)C)c3nc4cc5c(cc4s3)OCCO5)cc2)CC(C)O1 (stereo not given)	TIM10 inh 44, tim10-1 inh 54 (no result: NALP1 inh) | tim10-1 confirm 52 | TIM10 conf 45
CCOc1ccc(Br)cc1S(=O)(=O)NCCN1CCCC1	none
COc1cccc(Nc2nc(-c3sc(N)nc3C)cs2)c1	none
CCOC(=O)c1sc(Nc2ccc(C)cc2C)nc1C	TIM10 inh 63, tim10-1 inh 48 | tim10-1 confirm inactive | TIM10 conf 40
Oc1ccc(Nc2ncnc3scc(-c4ccccc4)c23)cc1	none
COc1ccc(Nc2nc(Nc3ccc(OC)cc3)nc(SC3=NCCS3)n2)cc1	none | tim10-1 confirm inactive
CN1CCN(C2Cc3ccccc3Sc3ccc(Cl)cc32)CC1 (stereo not given)	tim10-1 inh 52.4 (no result: NALP1 inh) | tim10-1 confirm 35.5
CCCS(=O)(=O)Nc1cccc(-c2nc3cccnc3s2)c1	none
Cc1cccc(N2CCN(C(=O)c3cn4ccccc4n3)CC2C)c1 (stereo not given)	none
Cc1onc(-c2ccccc2)c1C(=O)O/N=C(\N)c1ccc([N+](=O)[O-])o1	TIM10 inh 51, tim10-1 inh 50 | tim10-1 confirm inactive | TIM10 conf 48
Cc1ccccc1C(=O)N1CCN(CCNC(=O)C(=O)Nc2ccc(Br)cc2)CC1	none
CC(=O)Nc1ccc(S(=O)(=O)Nc2ccc(S(=O)(=O)Nc3nccs3)cc2)cc1	none
CC(C)c1nnc(NC(=O)C2CCCCC2)s1	none
O=[N+]([O-])c1cccc(NC(=S)NCCc2ccccc2)c1	TIM10 inh 46.3, tim10-1 inh 47.5 | tim10-1 confirm 29.8 | TIM10 conf inactive
COc1cccc(-c2cc(C(=O)N3CCN(Cc4ccccc4)CC3)no2)c1	TIM10 inh 42.4, tim10-1 inh 43.6 | tim10-1 confirm 30.4 | TIM10 conf 45.7
CC1=C(C#N)C(=O)N(C2CCS(=O)(=O)C2)C(=O)/C1=C\c1ccc(C)o1 (stereo not given)	none
COc1ccc(C(C)(C)C)cc1NC(=O)COC(=O)c1ccc([N+](=O)[O-])o1	tim10-1 inh 53.4 | tim10-1 confirm inactive | TIM10 conf 91.6
CC(Oc1ccccc1)C(=O)N=C1SC2CS(=O)(=O)CC2N1c1ccccc1 (stereo not given)	none
COc1ccc2c(c1)C=C([C@@H]1C[C@H]3CN(c4ccccc4)C(=O)[C@]34CCCN14)CO2	none
CC(C)(C)c1ccc(OCCC(=O)NCCc2ccc(S(N)(=O)=O)cc2)cc1	none
O=C(CSc1n[nH]c(-c2ccncc2)n1)Nc1ccccc1C(F)(F)F	none
COc1ccc(/C(C)=N/NC(=S)NCCc2ccccc2)cc1	TIM10 inh 47, tim10-1 inh 41 | tim10-1 confirm 35 | TIM10 conf inactive
COc1ccc2cc3cc(C(=O)Nc4ccccc4N4CCN(C)CC4)oc3nc2c1	TIM10 inh 44, tim10-1 inh 55 | tim10-1 confirm 44 | TIM10 conf inactive
